We go through 38 compounds from PubChem BioAssay (Tox21).

Results filed as inconclusive are left out. Entries that show only a call come without a potency. The source made the active and inactive calls. Unless noted, the call rests on the fitted dose curve.

The target of the first assay is Estrogen receptor (Homo sapiens) (UniProt P03372). Kind of assay: qHTS assay to identify small molecule antagonists of the estrogen receptor alpha (ER-alpha) signaling pathway (AID 743069; active means well fitted curve in the direction sought with a large enough effect in the signal ratio in the repeat runs, not every such curve was filed as active; the % refers to the signal ratio). To be noted: HEK293 ER-alpha-UAS-bla, beta-lactamase ratio, antagonist mode; series mostly up to 69.4 µM. In short, it runs like this: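 HEK293 cells stably carrying an ER-alpha-UAS-bla beta-lactamase reporter were pre-cultured overnight in 2% charcoal-stripped FBS medium. Test compounds in DMSO were added together with 17beta-estradiol for 18 hr at 37C. Read-out was fluorescence after 2 hr with LiveBLAzer B/G FRET substrate at room temperature.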
Estrogen receptor (Homo sapiens), sequence (P03372 whole entry, looked up): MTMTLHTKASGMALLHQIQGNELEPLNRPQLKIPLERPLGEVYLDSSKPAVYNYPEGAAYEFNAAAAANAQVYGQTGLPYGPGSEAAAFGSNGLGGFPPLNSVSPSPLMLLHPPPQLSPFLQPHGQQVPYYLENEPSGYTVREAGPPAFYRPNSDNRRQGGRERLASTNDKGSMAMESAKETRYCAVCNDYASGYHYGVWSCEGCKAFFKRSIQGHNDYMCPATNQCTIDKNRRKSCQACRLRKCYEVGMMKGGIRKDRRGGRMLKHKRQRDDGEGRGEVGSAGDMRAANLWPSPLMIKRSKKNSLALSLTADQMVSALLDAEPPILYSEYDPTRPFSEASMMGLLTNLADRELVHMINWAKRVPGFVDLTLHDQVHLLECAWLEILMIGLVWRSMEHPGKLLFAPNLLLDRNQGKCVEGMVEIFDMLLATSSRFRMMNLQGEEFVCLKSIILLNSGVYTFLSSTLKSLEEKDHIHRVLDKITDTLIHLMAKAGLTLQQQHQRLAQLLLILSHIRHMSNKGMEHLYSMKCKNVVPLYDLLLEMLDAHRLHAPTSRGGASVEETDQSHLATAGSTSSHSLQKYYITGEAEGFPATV
(In general: qHTS replaces the single test concentration by a dilution series.)
As for `CCCCC(CC)COC(=O)CCCCC(=O)OCC(CC)CCCC` (centres undefined), the Potency entry is “inactive”.

In the case of `O=C(O)CCCC[C@@H]1SC[C@@H]2NC(=O)N[C@@H]21`, the Potency entry is “inactive”.

As for `CCc1cccc(C)c1N`, the Potency entry is “inactive”.

As to `CC(=O)CC(=O)Nc1ccccc1C`, the Potency result is “inactive”.

In the case of `O=C(O)c1cc(O)c(O)c(O)c1`, the Potency result is “inactive”.

For the compound `C=C(C)C(=O)O[C@H]1C[C@@H]2CC[C@@]1(C)C2(C)C`, the Potency entry is “inactive”.

For the compound `C#CCN(C)Cc1ccccc1`, the Potency result is “inactive”.

For `Cc1ccc(N(C)C)cc1`, the Potency result is “inactive”.

For the compound `O=C(O)c1ccccc1C(c1ccc(O)cc1)c1ccc(O)cc1`, the Potency result is “inactive”.

On to `Fc1ccc(Br)cc1`, for which the Potency result was “inactive”.

As for `CCCCCCCCCCCCCCO`, the Potency result was “inactive”.

Regarding `O=[N+]([O-])c1ccc(/C=C/c2ccc([N+](=O)[O-])cc2S(=O)(=O)O)c(S(=O)(=O)O)c1`, the Potency result was “inactive”.

With `O=C=NCCCCCCN=C=O`, the Potency result is “inactive”.

On to `CC(c1cc2ccccc2s1)N(O)C(N)=O` (centres undefined), for which the Potency result was “inactive”.

Turning to `COS(C)(=O)=O`, the Potency result is “inactive”.

In the case of `Cc1cccc(O)c1`, the Potency result is “inactive”.

Take `CN(C)CCCN`: the Potency result was “inactive”.

Consider `CC(C)(N)CO`, for which the Potency result was “inactive”.

In the case of `c1c[nH]cn1`, the Potency entry was “inactive”.

As to `CCCCCCCCCCCCS`, the Potency entry was “inactive”.

For the compound `COc1cc(Cc2cnc(N)nc2N)cc(OC)c1OC`, the Potency result was “inactive”.

As for `CCCCCCCCCC`, the Potency entry was “inactive”.

Regarding `CCN(CC)c1ccc(C(=O)c2ccccc2C(=O)O)c(O)c1`, the Potency entry is “inactive”.

With `FC(F)(F)c1ccc(Cl)c(Cl)c1`, the Potency entry was “inactive”.

In the case of `CC[C@H](C)C(=O)O[C@H]1C[C@@H](C)C=C2C=C[C@H](C)[C@H](CC[C@@H]3C[C@@H](O)CC(=O)O3)[C@H]21`, the Potency entry was “inactive”.

Consider `CCCCN(CCCC)CCCC`, for which the Potency entry is “inactive”.

For `CC(C)c1ccc(S(=O)(=O)O)cc1`, the Potency result was “inactive”.

As for `C=CCOC(=O)c1ccccc1C(=O)OCC=C`, the Potency result was “inactive”.

For `c1ccc(OCCOc2ccccc2)cc1`, the Potency result is “inactive”.

As for `CC(=O)c1ccccc1`, the Potency result was “inactive”.

`O=C(OCCOCCOC(=O)c1ccccc1)c1ccccc1`: the Potency result is “inactive”.

In the case of `C/C=C1/CC2C=CC1C2` (centres undefined), the Potency entry was “inactive”.

Consider `CCCCCCOCCO`, for which the Potency result was “inactive”.

Consider `OC[C@H]1O[C@@](CO)(O[C@H]2O[C@H](CO)[C@@H](O)[C@H](O)[C@H]2O)[C@@H](O)[C@@H]1O`, for which the Potency result is “inactive”.

Tested on in a further assay: not listed separately
Kind of assay: qHTS assay to identify small molecule antagonists of the estrogen receptor alpha (ER-alpha) signaling pathway - cell viability counter screen (AID 743074). Further: nearly all actives have a fitted effect of over 45% in size. As to conditions: ERalpha-bla HEK293 viability, CellTiter-Glo luminescence, 18 h; series mostly up to 69.4 µM.
As to `CCCCC(CC)COC(=O)CCCCC(=O)OCC(CC)CCCC` (centres undefined), the result was inactive.

With `O=C(O)CCCC[C@@H]1SC[C@@H]2NC(=O)N[C@@H]21`, the result was inactive.

Turning to `CCc1cccc(C)c1N`, the call was inactive.

As for `CC(=O)CC(=O)Nc1ccccc1C`, the compound was classed as inactive.

In the case of `O=C(O)c1cc(O)c(O)c(O)c1`, the outcome was inactive.

Turning to `C=C(C)C(=O)O[C@H]1C[C@@H]2CC[C@@]1(C)C2(C)C`, the compound was called inactive.

For the compound `CN(C)CCC(c1ccc(Cl)cc1)c1ccccn1` (centres undefined), the compound was classed as inactive.

For the compound `C#CCN(C)Cc1ccccc1`, the outcome was inactive.

Turning to `Cc1ccc(N(C)C)cc1`, the compound was called inactive.

As for `Fc1ccc(Br)cc1`, the call was inactive.

In the case of `CCCCCCCCCCCCCCO`, the call was inactive.

Turning to `O=[N+]([O-])c1ccc(/C=C/c2ccc([N+](=O)[O-])cc2S(=O)(=O)O)c(S(=O)(=O)O)c1`, the compound was classed as inactive.

`O=C=NCCCCCCN=C=O`: the result was inactive.

For `CC(c1cc2ccccc2s1)N(O)C(N)=O` (centres undefined), the compound was called inactive.

As for `COS(C)(=O)=O`, the call was inactive.

With `CN(C)CCCN`, the result was inactive.

As for `CC(C)(N)CO`, the result was inactive.

As to `c1c[nH]cn1`, the outcome was inactive.

Turning to `CCCCCCCCCCCCS`, the compound was classed as inactive.

As to `COc1cc(Cc2cnc(N)nc2N)cc(OC)c1OC`, the result was inactive.

On to `CCCCCCCCCC`, for which the compound was classed as inactive.

Turning to `CCN(CC)c1ccc(C(=O)c2ccccc2C(=O)O)c(O)c1`, the result was inactive.

Turning to `FC(F)(F)c1ccc(Cl)c(Cl)c1`, the compound was classed as inactive.

Turning to `CC[C@H](C)C(=O)O[C@H]1C[C@@H](C)C=C2C=C[C@H](C)[C@H](CC[C@@H]3C[C@@H](O)CC(=O)O3)[C@H]21`, the outcome was inactive.

Turning to `CCCCN(CCCC)CCCC`, the result was inactive.

Turning to `CC(C)c1ccc(S(=O)(=O)O)cc1`, the compound was classed as inactive.

Turning to `C=CCOC(=O)c1ccccc1C(=O)OCC=C`, the compound was called inactive.

For the compound `CC(C)CC(=O)CC(C)C`, the outcome was inactive.

For the compound `CN(C)CCC(c1ccccc1)c1ccccn1` (centres undefined), the compound was classed as inactive.

Take `c1ccc(OCCOc2ccccc2)cc1`: the call was inactive.

`CC(=O)c1ccccc1`: the compound was classed as inactive.

Take `O=C(OCCOCCOC(=O)c1ccccc1)c1ccccc1`: the compound was called inactive.

As for `C/C=C1/CC2C=CC1C2` (centres undefined), the call was inactive.

Take `CCCCC(CC)COC(=O)CS` (centres undefined): the call was inactive.

As to `CCCCCCOCCO`, the result was inactive.

For the compound `OC[C@H]1O[C@@](CO)(O[C@H]2O[C@H](CO)[C@@H](O)[C@H](O)[C@H]2O)[C@@H](O)[C@@H]1O`, the result was inactive.

In the next assay the target is Estrogen receptor (Homo sapiens) (UniProt P03372). Nature of the assay: qHTS assay to identify small molecule agonists of the estrogen receptor alpha (ER-alpha) signaling pathway (AID 743075). To be noted: HEK293 ER-alpha-UAS-bla, beta-lactamase FRET ratio, 18 h; series mostly up to 70.1 µM.
In the case of `CCCCC(CC)COC(=O)CCCCC(=O)OCC(CC)CCCC` (centres undefined), the Potency result is “inactive”.

For the compound `O=C(O)CCCC[C@@H]1SC[C@@H]2NC(=O)N[C@@H]21`, the Potency result was “inactive”.

Consider `CCc1cccc(C)c1N`, for which the Potency entry is “inactive”.

For the compound `CC(=O)CC(=O)Nc1ccccc1C`, the Potency entry was “inactive”.

Consider `O=C(O)c1cc(O)c(O)c(O)c1`, for which the Potency entry was “inactive”.

For `C=C(C)C(=O)O[C@H]1C[C@@H]2CC[C@@]1(C)C2(C)C`, the Potency entry was “inactive”.

As for `C#CCN(C)Cc1ccccc1`, the Potency result was “inactive”.

Take `Cc1ccc(N(C)C)cc1`: the Potency entry was “inactive”.

In the case of `O=C(O)c1ccccc1C(c1ccc(O)cc1)c1ccc(O)cc1`, the Potency entry was “inactive”.

With `Fc1ccc(Br)cc1`, the Potency entry was “inactive”.

`CCCCCCCCCCCCCCO`: the Potency entry is “inactive”.

Take `O=[N+]([O-])c1ccc(/C=C/c2ccc([N+](=O)[O-])cc2S(=O)(=O)O)c(S(=O)(=O)O)c1`: the Potency result was “inactive”.

In the case of `O=C=NCCCCCCN=C=O`, the Potency entry was “inactive”.

For `CC(c1cc2ccccc2s1)N(O)C(N)=O` (centres undefined), the Potency entry was “inactive”.

Take `COS(C)(=O)=O`: the Potency result is “inactive”.

As to `Cc1cccc(O)c1`, the Potency entry is “inactive”.

For `CN(C)CCCN`, the Potency entry is “inactive”.

Turning to `CC(C)(N)CO`, the Potency result is “inactive”.

Take `c1c[nH]cn1`: the Potency result is “inactive”.

Consider `CCCCCCCCCCCCS`, for which the Potency entry is “inactive”.

Turning to `COc1cc(Cc2cnc(N)nc2N)cc(OC)c1OC`, the Potency result was “inactive”.

In the case of `CCCCCCCCCC`, the Potency result was “inactive”.

With `CCN(CC)c1ccc(C(=O)c2ccccc2C(=O)O)c(O)c1`, the Potency result is “inactive”.

`FC(F)(F)c1ccc(Cl)c(Cl)c1`: the Potency result is “inactive”.

`CC[C@H](C)C(=O)O[C@H]1C[C@@H](C)C=C2C=C[C@H](C)[C@H](CC[C@@H]3C[C@@H](O)CC(=O)O3)[C@H]21`: the Potency entry was “inactive”.

`CCCCN(CCCC)CCCC`: the Potency result is “inactive”.

Take `CC(C)c1ccc(S(=O)(=O)O)cc1`: the Potency result was “inactive”.

Regarding `C=CCOC(=O)c1ccccc1C(=O)OCC=C`, the Potency result is “inactive”.

Turning to `c1ccc(OCCOc2ccccc2)cc1`, the Potency entry was “inactive”.

Regarding `CC(=O)c1ccccc1`, the Potency result is “inactive”.

For the compound `O=C(OCCOCCOC(=O)c1ccccc1)c1ccccc1`, the Potency result was “inactive”.

On to `C/C=C1/CC2C=CC1C2` (centres undefined), for which the Potency result is “inactive”.

`CCCCCCOCCO`: the Potency result is “inactive”.

As for `OC[C@H]1O[C@@](CO)(O[C@H]2O[C@H](CO)[C@@H](O)[C@H](O)[C@H]2O)[C@@H](O)[C@@H]1O`, the Potency result is “inactive”.
